{"source": "PubChem BioAssay (NCATS)", "note": "Results filed as inconclusive are left out. Unmarked numbers belong to inactive results. The source made the active and inactive calls. Calls follow the shape of the dose curve; as a rule, active = well fitted inhibition curve with a large enough effect; inconclusive = small, poorly fitted or top-dose-only effect; inactive = no such curve, though single readings can be large or run the other way. % is scaled to controls: 0 for no effect and ±100 for the full control effect; potency is read from the fitted curve at half-maximal effect.", "data": [{"target": "N-terminal Xaa-Pro-Lys N-methyltransferase 1 (Homo sapiens) (UniProt Q9BV86)", "sequence (Q9BV86 whole entry, looked up)": "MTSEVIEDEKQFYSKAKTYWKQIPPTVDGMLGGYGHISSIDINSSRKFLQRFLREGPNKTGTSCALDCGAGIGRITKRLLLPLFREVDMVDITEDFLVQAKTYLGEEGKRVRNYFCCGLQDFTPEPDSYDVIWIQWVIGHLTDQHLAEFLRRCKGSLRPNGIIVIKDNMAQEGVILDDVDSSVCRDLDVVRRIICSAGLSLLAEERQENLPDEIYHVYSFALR", "assay": "qHTS Assay for Inhibitors of N-terminal methyltransferase 1 (NTMT1): LOPAC validation of the NTMT1 SAHH-coupled ThioGlo3 Assay (AID 1347143); also: nearly all actives have a fitted effect of over 70% in size", "details": "recombinant NTMT1, SAHH-coupled ThioGlo3 fluorescence; series mostly up to 114 µM; activity change, negative = inhibition: at the top concentration", "outline": "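Fluorescence read-out (excitation 340nm, emission 450nm) of SAH-derived thiol, measured via SAHH coupling and ThioGlo3, taken immediately and after a 30 min room-temperature reaction, then normalized to the background read. Enzyme: NTMT1 at 125nM; cofactor SAM 100uM in the added reagent.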", "units": {"activity change, negative = inhibition": "%"}, "values": [{"smiles": "Cc1cccc(C)c1NC(=O)CN1CCCC1=O", "activity change, negative = inhibition": -7.4}, {"smiles": "CC(=O)[C@H]1CC[C@H]2[C@@H]3CC[C@H]4C[C@H](O)CC[C@]4(C)[C@H]3C(=O)C[C@]12C", "activity change, negative = inhibition": -19.4}, {"smiles": "CCC1(C2=NCCN2)Cc2ccccc2O1", "note": "(stereo not drawn)", "activity change, negative = inhibition": -6.88}, {"smiles": "CC[C@@H](CO)NC(=O)[C@@H]1C=C2c3cccc4c3c(cn4C)C[C@H]2N(C)C1", "Potency": "56.2 µM (active)"}, {"smiles": "CC(=O)[C@H]1CC[C@H]2[C@@H]3CC[C@H]4C[C@](C)(O)CC[C@]4(C)[C@H]3CC[C@]12C", "activity change, negative = inhibition": -7.81}, {"smiles": "N#CC(C#N)=Cc1ccc(O)c(O)c1", "Potency": "56.2 µM (active)"}, {"smiles": "CCn1cc(C(=O)O)c(=O)c2ccc(C)nc21", "activity change, negative = inhibition": -5.35}, {"smiles": "O=C1NCN(c2ccccc2)C12CCN(CC1COc3ccccc3O1)CC2", "note": "(stereo not drawn)", "activity change, negative = inhibition": -15.9}, {"smiles": "NCC(O)c1ccc(O)cc1", "note": "(stereo not drawn)", "activity change, negative = inhibition": -5.11}, {"smiles": "COc1ccccc1N1CCNCC1", "activity change, negative = inhibition": -22.4}, {"smiles": "NCC1(CC(=O)O)CCCCC1", "activity change, negative = inhibition": -3.26}, {"smiles": "Nc1ccncc1", "activity change, negative = inhibition": 1.59}, {"smiles": "CCCN1CCC[C@@H]2Cc3[nH]ncc3C[C@H]21", "activity change, negative = inhibition": -18.4}, {"smiles": "NCC(CC(=O)O)c1ccc(Cl)cc1", "note": "(stereo not drawn)", "activity change, negative = inhibition": -7.5}, {"smiles": "CC(CCc1ccccc1)NC(C)C(O)c1ccc(O)cc1", "note": "(stereo not drawn)", "activity change, negative = inhibition": -13.1}, {"smiles": "COc1ccc(C(CN(C)C)C2(O)CCCCC2)cc1", "note": "(stereo not drawn)", "activity change, negative = inhibition": -24.8}, {"smiles": "c1ccc2c(c1)OCC(C1=NCCN1)O2", "note": "(stereo not drawn)", "Potency": "56.2 µM (active)"}, {"smiles": "C[C@@H]1O[C@@H](O[C@H]2C[C@@H](O)[C@]3(CO)[C@H]4[C@H](O)C[C@]5(C)[C@@H](C6=CC(=O)OC6)CC[C@]5(O)[C@@H]4CC[C@]3(O)C2)[C@H](O)[C@H](O)[C@H]1O", "activity change, negative = inhibition": -8.99}, {"smiles": "Cc1ccc(S(=O)(=O)N[C@@H](CCCCN)C(=O)CCl)cc1", "Potency": "56.2 µM (active)"}, {"smiles": "CC[N+](CC)(CC)CC", "activity change, negative = inhibition": -7.2}, {"smiles": "CC[C@@H](CO)NC(=O)[C@@H]1C=C2c3cccc4[nH]cc(c34)C[C@H]2N(C)C1", "Potency": "25.1 µM (active)"}, {"smiles": "Cn1c(CCCC(=O)O)nc2cc(N(CCCl)CCCl)ccc21", "Potency": "56.2 µM (active)"}, {"smiles": "NN=C(N)N", "Potency": "inactive"}, {"smiles": "Cc1cccc(C)c1NC1=NCCCS1", "activity change, negative = inhibition": -17.4}, {"smiles": "O=c1[nH]c2ccccc2n1CCCN1CCC(n2c(=O)[nH]c3cc(Cl)ccc32)CC1", "activity change, negative = inhibition": -22.3}, {"smiles": "O=c1[nH]c2ccccc2n1C1CCN(CCCC(c2ccc(F)cc2)c2ccc(F)cc2)CC1", "activity change, negative = inhibition": -17.3}, {"smiles": "c1ccc(C2CC2)c(OCC2=NCCN2)c1", "activity change, negative = inhibition": -18.1}, {"smiles": "CNCC(O)c1ccc(O)cc1", "note": "(stereo not drawn)", "activity change, negative = inhibition": -11}]}]}
